Data taken from PubChem BioAssay (NCI).
This is part of a sample that, as a whole, favours compounds with a hit. Of some 79,000 tested, about 15% had one in any assay. Rule as the data show it: active = growth inhibition above about 70%; inactive = the rest.

Columns and labels:
[1] = NCI Yeast Anticancer Drug Screen. Data for the rad50 strain (AID 155);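 also: 0% = growth of vehicle-only cultures of the same strain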; conditions: S. cerevisiae rad50 strain growth inhibition; at 50.0 µM; stronger effect = higher value
Method in brief: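 Readout: growth inhibition relative to vehicle-treated cultures. Compound exposure was carried out in a genetically defined yeast strain deficient in DNA damage repair.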

[2] = NCI Yeast Anticancer Drug Screen. Data for the mec2-1 strain (AID 157); conditions: S. cerevisiae mec2-1 strain, at 50.0 µM, stronger effect = higher value
Method in brief: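 Readout is yeast growth inhibition, normalised to vehicle-treated controls, in the mec2-1 strain exposed to compound.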

[3] = NCI Yeast Anticancer Drug Screen. Data for the sgs1 mgt1 strain (AID 161);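 also: 0% = growth of cultures given vehicle only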; conditions: S. cerevisiae sgs1 mgt1 strain, at 50.0 µM, stronger effect = higher value
Method in brief: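 Compounds are added to genetically altered yeast, and growth is compared with cultures given vehicle alone to give percent inhibition.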

[4] = NCI Yeast Anticancer Drug Screen. Data for the cln2 rad14 strain (AID 165);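 also: 0% = growth equal to vehicle treated cultures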; conditions: S. cerevisiae cln2 rad14 strain, at 50.0 µM, stronger effect = higher value
Method in brief: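 Relative to vehicle controls, growth inhibition of compound-treated cln2 rad14 yeast was recorded.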

[5] = NCI Yeast Anticancer Drug Screen. Data for the bub3 strain (AID 167); conditions: S. cerevisiae bub3 mutant strain, at 50.0 µM, stronger effect = higher value
Method in brief: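 Readout: yeast growth inhibition, expressed relative to vehicle-only wells. The test organism is a mutant strain from a panel with lesions in DNA repair or checkpoint genes.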

[6] = NCI Yeast Anticancer Drug Screen. Data for the mlh1 rad18 strain (AID 175); conditions: S. cerevisiae mlh1 rad18 strain growth inhibition; at 50.0 µM; stronger effect = higher value
Method in brief: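 Test agents were incubated with a yeast strain of defined genotype (DNA damage repair defect). Inhibition of growth was derived by comparison with vehicle-exposed cultures.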

Measured: growth inhibition

CC(Oc1ccc2cc(C(=O)c3ccccc3)c(=O)oc2c1)C(=O)O (stereo not given)
inactive: [1] -4.25% | [2] 3.75% | [3] 19.2% | [4] 32.9% | [5] -0.1% | [6] 44.9%

CCc1ccc([OH2+])c(C(=O)[O-])c1.CCc1ccc([OH2+])c(C(=O)[O-])c1.CCc1ccc([OH2+])c(C(=O)[O-])c1.CCc1ccc([OH2+])c(C(=O)[O-])c1.[Cu+2].[Cu+2]
inactive: [1] 18.9% | [2] 2.5% | [3] 21.6% | [4] 29.3% | [5] 8.75% | [6] 20.9%

O=C(Nc1cc2ccccc2cc1C(=O)O)Nc1cccc2ccccc12
inactive: [1] 10.2% | [2] 7% | [3] 32.6% | [4] 6.2% | [5] 20.1% | [6] 30.3%

O=C(NO)/C(CC(=O)c1ccc(O)cc1)=N\O
inactive: [1] -8.9% | [2] -10.4% | [3] -6.9% | [4] -11.2% | [5] -3.7% | [6] 4.7%

CCCCN1C(=O)C(CC(=O)OCC)SC1=S (stereo not given)
inactive: [1] -8.35% | [2] -28.7% | [3] -19.9% | [4] -7.8% | [5] -18.2% | [6] -14.3%

c1ccc(-c2cc3c4ccccc4ccn3c2)cc1
inactive: [1] 15.2% | [2] 10.2% | [3] 20.2% | [4] 3.65% | [5] -2.95% | [6] -5.95%

CCCCCCOC(=O)C[n+]1ccc(C(N)=O)cc1
inactive: [1] 2.45% | [2] 17.1% | [3] -15.2% | [4] -14.8% | [5] -18.8% | [6] -1.9%

CN(C)C=NCC(O)c1ccccc1 (stereo not given)
inactive: [1] 13.3% | [2] 15% | [3] 0% | [4] -3% | [5] -21.2% | [6] -22.1%

COc1ccc(C2=C/C(=C/c3ccc(N(CCC#N)CCC#N)cc3)C(=O)O2)cc1
inactive: [1] -75.2% | [2] -6.2% | [3] -16.4% | [4] -18.2% | [5] -3.05% | [6] -22.8%

CC(=O)Oc1ccc(O)c(C(=O)O)c1
inactive: [1] 1.8% | [2] -7.15% | [3] -4.95% | [4] -1.35% | [5] 0.2% | [6] 17.3%

O=C(O)c1cc(=O)c2c([nH]c3ccccc32)s1
inactive: [1] -4.9% | [2] -18.7% | [3] -14.6% | [4] 5.25% | [5] -14.3% | [6] 13.3%

CN1c2ccccc2Oc2ccc3ccccc3c21
inactive: [1] 13.8% | [2] -24.6% | [3] 0.95% | [4] -4.3% | [5] -8.2% | [6] 12.8%

O=[n+]1c2c(n([O-])c3cc(Cl)c(Cl)cc31)CCCC2
inactive: [1] 11.8% | [2] 11.2% | [3] 17.5% | [4] -2% | [5] 25.9% | [6] 4.9%

Cc1nn(-c2ccc([N+](=O)[O-])cc2)c2c1C(C)(C)C(C#N)=C(N)O2
inactive: [1] -9.9% | [2] -6.7% | [3] -3.5% | [4] -3.55% | [5] 0.65% | [6] 6.95%

CCCCCCCCCCCCCCC(O)CO (stereo not given)
inactive: [1] -11.3% | [2] -12.7% | [3] -4.45% | [4] -102% | [5] -27.1% | [6] -20.9%

O=C(c1ccccc1)C12CCCC(CC1)C2 (stereo not given)
inactive: [1] 0.15% | [2] -19.9% | [3] -2.2% | [4] -37.5% | [5] -9.6% | [6] 0.65%

CC(=O)NCCCCNS(=O)(=O)c1ccc(C)cc1
inactive: [1] -16.1% | [2] -3.15% | [3] -17.4% | [4] -6.1% | [5] -0.7% | [6] 5.1%

CN(C)N=Nc1c(F)cc(F)c(F)c1F
inactive: [1] 4.75% | [2] 3.35% | [3] -9% | [4] -14.2% | [5] 7.3% | [6] -4.05%

CCO[C@H]1OC(=O)[C@@H]2C(c3ccc(F)cc3)=NO[C@H]12
inactive: [1] -27.1% | [2] -44.4% | [3] 0.35% | [4] 2.7% | [5] 8.95% | [6] -9.3%

CC[C@@]1(C)CCC2c3ccc(O)cc3CC[C@H]2C1C (stereo not given in full)
inactive: [1] -2.1% | [2] -9.1% | [3] 21.4% | [4] 42.6% | [5] -8.75% | [6] -6.6%
